# Out of some 310,000 compounds screened, about 14,000 (4.5%) showed an effect of 50% or more. The effect is printed as a negative number. The entries come from a sample that favours strong results as a whole.
# Molecular target: human ether-à-go-go-related gene (hERG) potassium channel (human, UniProt Q12809)
# Assay: primary screen, population patch clamp on CHO cells stably expressing hERG; higher = less effect of the substance
# 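Note: peak tail current of the secondary pulse compared with the same well before compound.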
# human ether-à-go-go-related gene (hERG) potassium channel, sequence (Q12809 whole entry, looked up): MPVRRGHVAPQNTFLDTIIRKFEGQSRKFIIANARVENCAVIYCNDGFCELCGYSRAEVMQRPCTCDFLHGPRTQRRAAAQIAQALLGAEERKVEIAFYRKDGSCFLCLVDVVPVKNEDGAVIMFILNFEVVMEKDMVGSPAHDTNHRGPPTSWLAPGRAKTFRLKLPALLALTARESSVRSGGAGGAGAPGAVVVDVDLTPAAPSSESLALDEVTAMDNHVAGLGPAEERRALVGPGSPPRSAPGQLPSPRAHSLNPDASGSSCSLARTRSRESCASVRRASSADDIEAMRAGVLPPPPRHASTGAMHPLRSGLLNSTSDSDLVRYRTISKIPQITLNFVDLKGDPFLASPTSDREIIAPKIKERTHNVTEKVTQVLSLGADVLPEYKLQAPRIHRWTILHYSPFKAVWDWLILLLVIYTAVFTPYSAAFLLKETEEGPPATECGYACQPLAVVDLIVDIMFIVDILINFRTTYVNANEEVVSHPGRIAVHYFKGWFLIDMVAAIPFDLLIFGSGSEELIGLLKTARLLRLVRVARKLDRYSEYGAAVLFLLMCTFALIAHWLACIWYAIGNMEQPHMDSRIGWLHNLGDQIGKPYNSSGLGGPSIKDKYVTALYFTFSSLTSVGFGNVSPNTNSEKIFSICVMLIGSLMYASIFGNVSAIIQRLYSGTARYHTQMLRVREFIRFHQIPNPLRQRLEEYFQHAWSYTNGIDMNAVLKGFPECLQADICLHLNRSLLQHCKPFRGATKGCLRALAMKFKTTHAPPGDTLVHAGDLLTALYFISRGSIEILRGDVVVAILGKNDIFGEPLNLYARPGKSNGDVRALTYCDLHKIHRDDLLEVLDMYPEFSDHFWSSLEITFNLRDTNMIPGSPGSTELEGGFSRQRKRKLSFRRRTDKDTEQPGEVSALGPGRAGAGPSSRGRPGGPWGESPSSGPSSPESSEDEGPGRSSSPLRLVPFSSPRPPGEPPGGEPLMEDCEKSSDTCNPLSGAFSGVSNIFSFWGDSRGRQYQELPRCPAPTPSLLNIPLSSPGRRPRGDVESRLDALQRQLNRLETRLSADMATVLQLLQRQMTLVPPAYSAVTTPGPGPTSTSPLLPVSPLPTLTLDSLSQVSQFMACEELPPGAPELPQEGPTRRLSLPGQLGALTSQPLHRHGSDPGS
row,SMILES,"hERG current change (%, negative = inhibition) at 10uM [%]"
1,COc1ccc(NC(=O)CCc2nnc3ccc(NCc4ccco4)nn23)cc1,1.15
2,Cn1c(=O)c2c(nc(CN3CCN(Cc4ccccc4)CC3)n2Cc2ccc(F)cc2)n(C)c1=O,-67.2
3,O=C(Nc1nccs1)c1ccccn1,-3.04
4,O=[N+]([O-])c1ccc2cn(-c3ccccc3)nc2c1,-0.226
5,CC1CCN(C(=O)C2CCCN(c3ncnc4c3nc3n4CCCCC3)C2)CC1 (stereo not drawn),-41.5
6,Cc1cc(-c2ccc(C)c(S(=O)(=O)NCCCN3CCN(c4ccccc4)CC3)c2)on1,-33.2
7,CCn1c(CNC(=O)c2cccs2)n[nH]c1=S,3.27
8,O=C(CN1C(=O)NC2(CCCCCCC2)C1=O)Nc1ccc(Br)cc1,5.19
9,Cc1ccc(CNC(=O)c2ccc(Cn3cc(-c4ccc(C)cc4)nc3-c3ccncc3)cc2)cc1,5.94
10,Cl.N#Cc1cccc(C(c2nnnn2Cc2ccccc2)N2CCCC2)c1 (stereo not drawn),-22.7
11,O=C(CN1CCOCC1)Nc1ccccc1Sc1ccc(Cl)cc1,-44.1
12,CC(C)CSc1nsc(N)n1,23.1
13,CCOCCCNc1nc(-c2ccccc2)nc2ccccc12.Cl,-27.5
14,COC(=O)CC1C(=O)NCCN1C(=O)CSc1nc2cc(Cl)ccc2o1 (stereo not drawn),13.5
15,N#Cc1ccc(COc2ccc(CCO)cc2-n2nc3ccccc3n2)cc1,-66.6
16,CC(=O)N1CCc2c(sc(NC(=O)C3CCCN3S(=O)(=O)c3cccs3)c2C(N)=O)C1 (stereo not drawn),-2.88
17,O=C(O)c1cnn2c(C(F)F)cc(C3CC3)nc12,3.73
18,O=C(O)c1cc(NC(=O)c2cccc(C(=O)Nc3cc(C(=O)O)cc(C(=O)O)c3)c2)cc(C(=O)O)c1,15.8
19,COc1cc(C(=O)NCC2(N3CCCCC3)CCCCC2)ccc1OCC(=O)N1CCOCC1,-3.67
20,COc1ccc(CCC(=O)Nc2cc(Cl)ccc2N2CCN(C)CC2)cc1,-50.1
21,Cc1cc(OCCCC(=O)NCCN2C(=O)S/C(=C\c3cccnc3)C2=O)ccc1Cl,-6.35
22,COc1ccc(Cl)cc1C(=O)NCC(c1ccco1)N(C)C (stereo not drawn),-4.19
23,COc1ccc(S(=O)(=O)N2CCOC23CCN(S(=O)(=O)c2ccccc2)CC3)cc1,8.72

row,SMILES,"hERG current change (%, negative = inhibition) at 10uM [%]"
1,Cc1ccc(S(=O)(=O)Nc2c(NC3CCCCC3)c3ccccc3oc2=O)cc1C,2.53
2,CC(C)=CCCC1=CCC(/C(C)=N/NC(N)=O)CC1 (stereo not drawn),-53.7
3,CCOC(=O)C1CCCN(C(=O)CS(=O)(=O)Cc2ccccc2)C1 (stereo not drawn),15.3
4,CCCn1c(N)c(C(=O)CN(C)CC(=O)Nc2ccccc2CC)c(=O)[nH]c1=O,-42
5,O=C(O)c1ccccc1C(=O)NCCCn1ccnc1,18.4
6,NC(=S)N/N=C1/CCSc2ccc3ccccc3c21,-23.4
7,O=[N+]([O-])c1cccc(N/N=C/c2cccc(O)c2O)c1,16.7
8,CC1CCCC(NC(=S)NC(=O)c2cncc(Br)c2)C1C (stereo not drawn),21.7
9,COc1ccccc1OCC(O)COC(N)=O (stereo not drawn),10.3
10,CSc1nsc(SC)c1NC(=O)OCCc1ccccn1,-6.18
11,Cc1nc2ccccc2c(=O)n1/N=C/c1ccc([N+](=O)[O-])o1,-53.3
12,CC(C)C(c1nnnn1Cc1ccco1)N1CCN(C2CCCC2)CC1.Cl (stereo not drawn),-3.68
13,CN(NC(=O)c1ccco1)c1nc2ccccc2nc1C(F)(F)F,0.871
14,Cn1c(C(=O)NC2CCCCC2)cc2sccc21,-7.87
15,O=C(NNC(=S)NC(=O)C12CC3CC(CC(C3)C1)C2)c1ccncc1,19.8
16,Cc1cc(C)c2c(N)c3ccccc3nc2n1,-53.9
17,NC(=O)NC(=O)COC(=O)CNS(=O)(=O)c1ccc(F)c(F)c1F,13.3
18,OCCCNc1nc(-c2ccc(Cl)cc2)nc2ccccc12,-63.1
19,O=c1[nH]c(CN2CCOCC2)nc2cc(Cl)ccc12,-10.4
20,C=CCn1c(SCC(=O)Nc2cc(C)c(Cl)cc2OC)nnc1-c1ccco1,-23.6
21,CC(=O)N1CCC(N(CCCOC(C)C)S(=O)(=O)c2ccc([N+](=O)[O-])cc2)CC1,-35.3
22,O=C(Nc1ccccc1)c1ccc(NCC2CCCO2)c([N+](=O)[O-])c1 (stereo not drawn),-2.42

# From paper PMC4336329 (PLoS ONE, 2015)
